Molecules are shown by their SMILES. Results filed as inconclusive are left out. Activity calls are given as the source filed them. Unless noted, the call rests on the fitted dose curve; in most records, active means well fitted curve in the direction sought with a large enough effect in the repeat runs; inconclusive means weak or mixed curves; inactive means no such curve, though single readings can be large; an effect the other way counts as inactive or inconclusive.

The nature of experiment [1]: qHTS assay to identify small molecule agonists of the vitamin D receptor (VDR) signaling pathway - cell viability counter screen (AID 743224). Further: series mostly up to about 63 µM; nearly all actives have a fitted effect of over 50% in size. The procedure, abridged:
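Cells: VDR-bla, 2,000/well, settled 4 h. Treatment: compounds in DMSO, 16 h, 37C/5% CO2. Readout: CellTiter-Glo luminescence after 30 min RT.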

Experiment [2] can be described thus: qHTS assay to identify small molecule agonists of the NFkB signaling pathway (AID 1159509; active means well fitted curve in the direction sought with a large enough effect in the signal ratio in the repeat runs, not every such curve was filed as active; the % refers to the signal ratio; further: series mostly up to about 61 µM). The procedure, abridged:
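Readout: FRET fluorescence, 405 nm excitation, 460/530 nm emission; beta-lactamase expression disrupts FRET. Cells: ME-180 stably carrying NF-kB-driven bla reporter. Compound exposure 5 hr, 37 C, 5% CO2.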

The nature of experiment [3]: qHTS assay to identify small molecule agonists of the NFkB signaling pathway - cell viability counter screen (AID 1159515; calls by dose curve; further: series mostly up to about 61 µM; nearly all actives have a fitted effect of over 55% in size). The gist of the method: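 Cells are seeded (2,000 NFkB-bla ME-180 per well), rested overnight, and dosed with DMSO-dissolved compounds for 5 hr at 37 C. Viability is then read by CellTiter-Glo luminescence after 30 min at room temperature.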
(qHTS replaces the single test concentration by a dilution series.)

Experiment [4] can be described thus: qHTS assay to identify small molecule agonists of the endoplasmic reticulum stress response signaling pathway (AID 1159516; active means well fitted activation curve with a large enough effect in the signal ratio in the repeat runs, not every such curve was filed as active; the % refers to the signal ratio). The procedure, abridged: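 Cells are seeded at 1,500 per well and incubated overnight. Compounds in DMSO are added for 5 hr at 37 C, then beta-lactamase FRET substrate for 2 hr at room temperature, and fluorescence at 460 and 530 nm is measured.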

Experiment [5] is described as follows: qHTS assay to identify small molecule agonists of the endoplasmic reticulum stress response signaling pathway - cell viability counter screen (AID 1159517; calls by dose curve;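 further: HeLa cells carrying an ER stress response element beta-lactamase reporter; series mostly up to about 61 µM; nearly all actives have a fitted effect of over 50% in size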). The gist of the method:
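Cytotoxicity of test compounds toward ESRE-bla HeLa cells was assessed after 5 hr exposure. The luminescent CellTiter-Glo signal was measured 30 min after reagent addition.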

A short description of experiment [6]: qHTS assay to identify small molecule antagonists of the retinoid-related orphan receptor gamma (ROR-gamma) signaling pathway - cell viability counter screen (AID 1159520). Further: nearly all actives have a fitted effect of over 50% in size. The gist of the method: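 Tet-on ROR gamma CHO cells (1,000/well) were plated 4 hr, given compounds in DMSO for 2 hr at 37 C, then induced with 1 uM final doxycycline for 16 hr. Viability was read as ATP by CellTiter-Glo luminescence after 30 min.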

Experiment [7] concerns the target Nuclear receptor ROR-gamma (Homo sapiens) (UniProt P51449). Briefly: qHTS assay to identify small molecule antagonists of the retinoid-related orphan receptor gamma (ROR-gamma) signaling pathway (AID 1159521;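 further: CHO cells with doxycycline inducible ROR-gamma driving an RORE luciferase reporter; top concentration of the series differs between compounds; nearly all actives have a fitted effect of over 50% in size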). The gist of the method:
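Test compounds were applied to Tet-on RORγ CHO cells 2 h ahead of doxycycline hyclate (1 uM final). Luciferase reporter activity was quantified by luminescence after 16 h at 37 C and 5% CO2.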

Experiment [8] can be described thus: qHTS assay to identify small molecule agonists of the AP-1 signaling pathway - cell viability counter screen (AID 1159525; calls by dose curve; further: nearly all actives have a fitted effect of over 55% in size). The procedure, abridged: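 Each titration point was normalised to DMSO and tetra n-octyl ammonium bromide controls. The read was Cell Titer Glo luminescence after 30 min at RT, following 5 h compound exposure of ME-180 AP-1-bla cells at 37 °C.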

Experiment [9] in a line: qHTS assay to identify small molecule agonists of the AP-1 signaling pathway (AID 1159526; calls by dose curve).
Experiment [10] has as its target Retinoic acid receptor RXR-alpha (Homo sapiens) (UniProt P19793). Briefly: qHTS assay to identify small molecule agonists of the RXR signaling pathway (AID 1159527; calls by dose curve; further: nearly all actives have a fitted effect of over 35% in size; further: potency means the concentration at half of the fitted maximal effect). The procedure, abridged: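 Using 9-cis retinoic acid as the reference agonist, chemicals were tested in HEK 293T cells […] for 16 hr; substrate loading lasted 2 hr at room temperature.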

Experiment [11] is described as follows: qHTS assay to identify small molecule agonists of the RXR signaling pathway - cell viability counter screen (AID 1159529). The gist of the method:
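Compounds dissolved in DMSO were pinned onto HEK 293T cells carrying a beta-lactamase reporter under RXR-alpha control and incubated 16 hr. Cytotoxicity was then quantified by CellTiter-Glo luminescence.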

Experiment [12] in a line: qHTS assay to identify small molecule antagonists of the retinoid acid receptor (RAR) signaling pathway - cell viability counter screen (AID 1159551). Further: nearly all actives have a fitted effect of over 35% in size. The procedure, abridged:
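Cells (C3RL4) are plated, incubated overnight, dosed with compound in DMSO, then given retinol at 1 uM final. After 6 h at 37 C, CellTiter-Glo is added and luminescence read following 30 min at room temperature.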

Experiment [13] in a line: qHTS assay to identify small molecule antagonists of the retinoic acid receptor (RAR) signaling pathway (AID 1159552; further: nearly all actives have a fitted effect of over 50% in size). The procedure, abridged: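 Test chemicals and DMSO controls were pin-transferred onto C3RL4 cells a day after seeding; retinol (1 uM final) followed at once. Luminescent reporter output was quantified after 6 hr of co-incubation and 30 min with detection reagent.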

Experiment [14] can be described thus: qHTS assay to identify small molecule agonists of the retinoic acid receptor (RAR) signaling pathway (AID 1159553). The procedure, abridged: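 Seed C3RL4 reporter cells at 1,000 per well and incubate overnight at 37 C. Add compounds in DMSO, incubate 6 hr. Add luciferase reagent, wait 30 min at room temperature, read luminescence.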
A short description of experiment [15]: qHTS assay to identify small molecule antagonists of the estrogen related receptor (ERR) signaling pathway - cell viability counter screen (AID 1224818). Further: series mostly up to about 46 µM. The procedure, abridged: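 ERR cells, 2,000/well; 6 h settle at 37 C/5% CO2; compound pin transfer (DMSO); 17.5 h at 37 C; CellTiter-Fluor, 30 min, fluorescence read.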
The nature of experiment [16]: qHTS assay to identify small molecule antagonists of the estrogen related receptor signaling pathway with the pleiotropic PPARgamma coactivator (PGC) cell viability counter screen (AID 1224822; further: series mostly up to about 46 µM). The procedure, abridged: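 Multiplexed viability counter screen run in PGC/ERR cells treated with compounds for 17.5 h at 37 C; live-cell protease signal measured by CellTiter-Fluor fluorescence.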

Experiment [17] is described as follows: qHTS assay to identify small molecule antagonists of the vitamin D receptor (VDR) signaling pathway - cell viability counter screen (AID 743225). Further: nearly all actives have a fitted effect of over 50% in size. The gist of the method:
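Compounds were pinned onto VDR-bla HEK 293T cells together with 1-alpha,25-dihydroxyvitamin D3 at 3 nM final. After 16 h at 37C and 5% CO2 plus the reporter readout, cell viability was measured by CellTiter-Glo luminescence (30 min, room temperature).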

Retinoic acid receptor RXR-alpha (Homo sapiens), sequence (P19793 whole entry, looked up): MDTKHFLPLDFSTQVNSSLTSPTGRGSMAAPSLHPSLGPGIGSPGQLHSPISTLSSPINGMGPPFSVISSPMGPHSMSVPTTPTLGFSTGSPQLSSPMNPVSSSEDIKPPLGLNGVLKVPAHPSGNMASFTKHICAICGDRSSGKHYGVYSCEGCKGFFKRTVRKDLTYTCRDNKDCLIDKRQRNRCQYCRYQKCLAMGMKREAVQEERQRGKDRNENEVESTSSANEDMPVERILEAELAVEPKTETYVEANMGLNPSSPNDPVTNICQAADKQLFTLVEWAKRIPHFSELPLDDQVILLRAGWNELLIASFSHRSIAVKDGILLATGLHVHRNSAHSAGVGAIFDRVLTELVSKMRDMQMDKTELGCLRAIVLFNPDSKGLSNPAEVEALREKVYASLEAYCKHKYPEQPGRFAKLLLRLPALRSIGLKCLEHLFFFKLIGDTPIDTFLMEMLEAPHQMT

In the case of `CN(C)c1nc(N(C)C)nc(N(C)C)n1`, the Potency entry in [1], in experiment [3], in [4], in experiment [5], in [6] and in [7] was “inactive” in each case. For the same compound, the Potency entry in [8], in experiment [10], in experiment [11], in experiment [12], in [13] and in experiment [14] was “inactive” throughout. The Potency result in experiment [15] and in experiment [16] was “inactive” throughout. For the same compound, the compound was called inactive in experiment [2] and in experiment [9].

For the compound `O=Cc1ccccc1O`, the Potency result in experiment [1], in experiment [17], in experiment [3], in experiment [4], in experiment [5] and in experiment [6] was “inactive” throughout. For the same compound, the Potency result in [7], in experiment [8], in experiment [10], in experiment [11], in [12] and in experiment [13] was “inactive” each time. The result in [2] and in experiment [9] was inactive.

For `CN1C(C(=O)Nc2ccccn2)=C(O)c2ccccc2S1(=O)=O`, the Potency result in [1], in experiment [17], in experiment [3], in [4], in experiment [5] and in [6] was “inactive” throughout. In addition, the Potency entry in [7], in experiment [8], in [10], in experiment [11], in [12] and in experiment [13] was “inactive” each time. Further, the Potency result in experiment [15] and in experiment [16] was “inactive” each time. The outcome in experiment [2] and in experiment [9] was inactive.

Take `COc1c(Cl)c(Cl)c(Cl)c(Cl)c1Cl`: the Potency result in experiment [1], in [3], in [4], in experiment [5], in experiment [6] and in [7] was “inactive” throughout. Moreover, the Potency entry in experiment [8], in [10], in experiment [11] and in [12] was “inactive” in each case. Also, the outcome in [2] and in experiment [9] was inactive.

Take `C/C=C/C(=O)O`: the Potency result in [1], in [17], in [3], in [4], in experiment [5] and in experiment [6] was “inactive” in each case. Besides, the Potency entry in [7], in [8], in experiment [10], in experiment [11], in experiment [12] and in experiment [13] was “inactive” each time. For the same compound, the compound was called inactive in experiment [2] and in experiment [9].

With `Cc1cccc(C(=O)O)c1`, the Potency result in experiment [1], in experiment [3], in [4], in experiment [5], in [6] and in experiment [7] was “inactive” in each case. Also, the Potency result in experiment [8], in experiment [11], in [12] and in experiment [13] was “inactive” each time. In addition, the outcome in experiment [2] and in experiment [9] was inactive. The Potency in [10] was 27.5 µM (active).

On to `C=CC(C)(CCC=C(C)C)OC(C)=O` (stereo not given), for which the Potency entry in [1], in [17], in experiment [3], in experiment [4], in experiment [5] and in experiment [6] was “inactive” throughout. Further, the Potency entry in [7], in experiment [8], in experiment [10], in [11], in experiment [12] and in [13] was “inactive” in each case. Also, in [14], the Potency entry is “inactive”. Moreover, the outcome in [2] and in experiment [9] was inactive.

`O=C(c1ccccc1)c1ccccc1O`: the Potency result in [1], in experiment [17], in [3], in experiment [4], in experiment [5] and in [6] was “inactive” each time. Besides, the Potency entry in experiment [7], in experiment [8], in experiment [10], in experiment [11], in experiment [12] and in [13] was “inactive” throughout. The Potency result in [14] is “inactive”. Besides, the compound was classed as inactive in [2] and in experiment [9].

As for `CCCCNS(=O)(=O)c1ccccc1`, the Potency entry in [1], in experiment [17], in experiment [3], in experiment [4], in [5] and in [6] was “inactive” throughout. Moreover, the Potency entry in experiment [7], in experiment [8], in experiment [10], in experiment [11], in experiment [12] and in [13] was “inactive” each time. In addition, the Potency entry in [14] was “inactive”. The outcome in experiment [2] and in experiment [9] was inactive.

For the origin of these results see PubChem BioAssay (Tox21).
